ERb coact inh: ER-beta (human) coactivator binding inhibition; Q92731; TR-FRET ER-beta LBD / SRC1-Cy5 peptide binding; receptor agonist-loaded with 1 µM estradiol; inhibition, % at 25.6 µM; hit rate 1.3% among 86,000; AID 633;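 active = compounds whose percent inhibition of the receptor-coactivator binding signal exceeds about 50% in the single-dose screen, limit read from the data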
ERa SRC1 pot: ER-alpha (human) coactivator binding potentiation. AID 639. hit rate 1.3% among 86,000. coactivator binding (% of control), % at 25.6 µM. P03372. TR-FRET ERalpha-LBD/SRC-Cy5 coactivator binding, 2 h; 100 = basal binding, no effect; in the data active = activity above about 200%;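 also: binding measured in presence of low estradiol as agonist stimulus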
Target sequence (P03372 whole entry, looked up, the tested form may be a part): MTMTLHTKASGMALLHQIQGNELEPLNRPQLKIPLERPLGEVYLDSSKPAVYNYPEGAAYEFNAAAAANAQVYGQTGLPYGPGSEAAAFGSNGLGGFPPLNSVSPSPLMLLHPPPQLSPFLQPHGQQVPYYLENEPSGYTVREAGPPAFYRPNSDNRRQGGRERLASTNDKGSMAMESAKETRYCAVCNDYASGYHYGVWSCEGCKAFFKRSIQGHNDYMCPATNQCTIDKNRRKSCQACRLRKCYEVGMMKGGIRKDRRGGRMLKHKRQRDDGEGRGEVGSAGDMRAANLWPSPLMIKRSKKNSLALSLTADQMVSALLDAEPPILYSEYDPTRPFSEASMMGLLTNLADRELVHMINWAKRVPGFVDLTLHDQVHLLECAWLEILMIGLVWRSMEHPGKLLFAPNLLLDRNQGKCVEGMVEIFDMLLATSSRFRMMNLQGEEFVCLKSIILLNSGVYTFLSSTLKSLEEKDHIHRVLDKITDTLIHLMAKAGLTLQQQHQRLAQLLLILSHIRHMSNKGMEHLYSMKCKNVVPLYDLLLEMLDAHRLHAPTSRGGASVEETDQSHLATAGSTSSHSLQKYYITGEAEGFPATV
FAK inh: FAK (human) kinase inhibition; Q05397; biochemical FAK kinase activity assay; inhibition, %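 (tested at 7 µM)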; hit rate 0.84% among 97,000; AID 727; in the data active = inhibition above about 19%
Smad3 FoxH1 inh: blocks human Smad3 binding to FoxH1 peptide; AID 630; TR-FRET Smad3/Dy647-FoxH1 peptide binding, europium anti-His; P84022; inhibition, % at 25 µM; hit rate 0.29% among 88,000;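 active = compounds that reduce the energy-transfer binding signal between the protein and its labelled peptide by more than half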
ERa SRC1 inh: ER-alpha (human) coactivator binding inhibition; hit rate 1.7% among 86,000; TR-FRET ER-alpha LBD / SRC-1 peptide, estradiol-bound; inhibition, % at 25.6 µM; P03372; in the data active = inhibition above about 50%
Numbers stand for hits; – = inactive; · = no result shown; [ ] = another dose, or the depositor's remark. Most compounds without a hit are left out; they make up all but 3.3% or so of the library.

SMILES	ERb coact inh	ERa SRC1 pot	FAK inh	Smad3 FoxH1 inh	ERa SRC1 inh
O=C(O)C1C2C=CC3(CN(Cc4ccco4)C(=O)C13)O2 (stereo not given)	–	–	–	–	98[fluorescence artefact?]
Nc1nc(-c2ccccc2)c(-c2ccccc2)c(-c2nc(N)nc(-c3ccccc3)c2-c2ccccc2)n1	·	·	·	–	·
O=C(COC(=O)c1cn(-c2ccccc2)nc1-c1cccs1)NC1CC1	–	202	–	–	–
C=CCn1c(SCC(=O)Nc2sccc2C(N)=O)nc2ccccc2c1=O	–	–	–	–	–
C[C@H]1C[C@@H]2[C@@H]3CCC4=CC(=O)C=C[C@@]4(C)[C@@]3(Cl)[C@H](Cl)C[C@@]2(C)[C@]1(O)C(=O)COP(=O)(O)O	·	·	·	–	·
CCOC(=O)c1c(O)[nH]c(=O)c(CC)c1C	·	·	·	–	·
O=c1[nH]c(=S)[nH]c2c1CN(CCCN1CCOCC1)CN2	·	·	·	–	·
Cc1ccc(C)c(SCC(=O)OCC(=O)c2ccco2)c1	63	–	–	–	65
C[C@@]12C[C@H](O)[C@@H]3[C@H](CCC4=CC(=O)CC[C@]43C)[C@H]1CC[C@H]2c1csc(N)n1	·	·	·	–	·
Cc1nn(C)c(C)c1NC(=O)CSc1nc(C2CC2)nc2c1cnn2-c1ccccc1	–	–	–	–	–
N[C@@](CCc1ccccc1)(C(=O)O)c1ccccc1	·	·	·	–	·
COc1ccccc1/C=c1\sc2nc(-c3ccco3)nn2c1=O	67[fluorescence artefact?]	–	–	–	74
O=S(=O)(c1ccc(Oc2ccc(Cl)cc2)c(S(=O)(=O)N2CCCCC2)c1)N1CCCCC1	–	–	–	–	–
CCCN1CCN(CCCNC(=O)c2cc3c(=O)n(C)c4ccccc4c3n2C)CC1	–	–	–	–	–
Nc1nonc1NC(=O)CSc1ncccc1C(=O)O	64	–	–	–	–
CC1(C)S[C@H]2[C@H](NC(=O)C3(N)CCCCC3)C(=O)N2[C@@H]1C(=O)O	·	·	·	–	·
CCn1c(SCC(=O)c2ccc(O)c(O)c2)nnc1-c1ccccc1OC	54	–	–	–	–
COc1cc(NC(=O)c2ccc(Br)o2)c(C(=O)O)cc1OC	–	–	–	–	–
O=C(NCC1CCCO1)c1onc(CSc2cccc3ccccc23)c1C(=O)O (stereo not given)	·	·	–	·	·
Cc1onc(-c2ccccc2Cl)c1C(=O)Nc1cccc2nsnc12	–	263[fluorescence artefact?]	–	–	–
COc1ccc(CC(=O)Nc2ccc(-c3noc(-c4cccc(OC)c4)n3)cc2)cc1	–	287[fluorescence artefact?]	–	–	–
Cc1onc(-c2ccccc2Cl)c1C(=O)Nc1cccc2cccnc12	–	–	–	–	–
Cn1c(-c2ccc3nc(N)sc3c2)nc2cc(N)ccc21	54[fluorescence artefact?]	–	–	–	64[fluorescence artefact?]
O=C(O)c1cccc(SSc2cccc(C(=O)O)c2)c1	·	·	·	–	·
Cc1ccc(S(=O)(=O)N2CCCCC2)cc1C(=O)Nc1ncn[nH]1	59	–	·	–	55
SMILES	ERb coact inh	ERa SRC1 pot	FAK inh	Smad3 FoxH1 inh	ERa SRC1 inh
COc1ccc(OC)c(NC(=O)C2CCCN2C(=O)C2CCC(C)CC2)c1 (stereo not given)	–	–	–	–	91[fluorescence artefact?]
COc1ccc(OC)c(NC(=O)CCN2CCCCCC2)c1	–	–	–	–	51[fluorescence artefact?]
Cc1ccn2c(NC(=O)c3ccco3)c(-c3ccccc3)nc2c1	–	–	–	–	–
Nc1c(S(N)(=O)=O)cc(S(N)(=O)=O)cc1S(N)(=O)=O	·	·	·	–	·
Clc1ccc(CSCc2ccc(Cl)cc2Cl)c(Cl)c1	·	·	·	–	·
O=C(O)CSc1ccc([N+](=O)[O-])cc1[N+](=O)[O-]	·	·	·	–	·
Cc1ccc(S(=O)(=O)N2CCCCC2)cc1C(=O)Nc1ccc2cn[nH]c2c1	–	–	–	–	–
CCn1c(SCC(=O)Nc2ccccc2OC)nnc1-c1cnccn1	–	–	–	–	–
Cc1ccc(-c2noc(CCC(=O)Nc3ccc(C)cn3)n2)cc1	–	253	–	–	–
Cc1ccc(CCN2CC(C(=O)NCCCN3CCCCCC3)CC2=O)cc1 (stereo not given)	57.6[fluorescence artefact?]	917.2[fluorescence artefact?]	–	66.2	–
COC(=O)C1=C(C)N(CCc2ccc(OC)c(OC)c2)C(=O)/C1=C\N(C)C	–	–	–	–	–
COc1cccc(-c2cc(C(=O)Nc3cc(C)on3)no2)c1	–	428[fluorescence artefact?]	–	–	–
CCOC(=O)N1CCC(n2c(=S)[nH]c3cc(OCC)c(OCC)cc3c2=O)CC1	52[fluorescence artefact?]	–	·	–	–
CCOC(=O)c1c(C)oc2c1c(C=NC1CCS(=O)(=O)C1)c(O)c1ccccc12 (stereo not given)	–	–	–	–	70
COCCCNC(=O)Cn1cc2c(n1)CCC(C)C2 (stereo not given)	–	205	·	–	–
CC1CCc2c(sc(NC(=O)CN3CCN(C(=O)c4ccco4)CC3)c2C#N)C1 (stereo not given)	·	·	–	·	·
COc1cccc2sc(NC(=O)c3ccc(S(=O)(=O)N4CCOCC4)cc3)nc12	–	–	–	–	–
COc1ccc(C2=NOC(C(=O)NCc3ccc(F)cc3)C2)cc1OC (stereo not given)	–	–	–	–	70[fluorescence artefact?]
COCC(=O)Nc1c(C(=O)Nc2ccccc2OC)oc2ccccc12	–	213.3[fluorescence artefact?]	–	–	–
O=C1C=CC(=Nc2cccc3c(N=C4C=CC(=O)O4)cccc23)O1	·	·	·	–	·
NS(=O)(=O)c1ccc(N=Nc2cc3ccccc3c(C(=O)O)c2O)cc1	·	·	·	–	·
CC1CCN(Cc2ccc(NC(=O)C3CCN(c4nnc(-n5cccc5)s4)CC3)cc2)CC1	72[fluorescence artefact?]	–	·	–	85[fluorescence artefact?]
O=C(O)c1c[nH]c2c(ccc3[nH]cc(C(=O)O)c(=O)c32)c1=O	·	·	·	93	·
Nc1c(S(=O)(=O)O)cc(Nc2cccc(S(N)(=O)=O)c2)c2c1C(=O)c1ccccc1C2=O	·	·	·	–	·
C[N+](C)(C)CCN(Cc1cccs1)c1ccccn1	·	·	·	–	·
SMILES	ERb coact inh	ERa SRC1 pot	FAK inh	Smad3 FoxH1 inh	ERa SRC1 inh
Cc1nc2sccn2c1-c1nc(C2CC2)c(C(=O)c2ccc3c(c2)NC(=O)CO3)s1	53[fluorescence artefact?]	–	·	–	61
CCOC(=O)c1sc(NC(=O)CCCCCN2C(=O)c3cccc4cccc(c34)C2=O)nc1C	·	·	–	·	·
NN(CC(=O)O)CC(=O)O	·	·	·	–	·
Cc1nn(-c2ccc(F)cc2)c2nc(N)c(C#N)c(-c3cccs3)c12	–	243[fluorescence artefact?]	–	–	–
NC(=O)c1nsc(C(=O)N(CC(=O)NCc2ccco2)c2ccccc2F)c1N	–	–	24	–	–
C[C@]12CC[C@@H]3c4ccc(O[C@@H]5O[C@H](C(=O)O)[C@@H](O)[C@H](O)[C@H]5O)cc4CC[C@H]3[C@@H]1C[C@@H](O)[C@@H]2O	–	429.1	·	–	–
Cc1ccc(Cn2c(=S)[nH]c3ccc(N4CCOCC4)cc3c2=O)o1	52[fluorescence artefact?]	–	·	–	–
COc1ccc2cc3c(N)c(C(=O)NCc4ccco4)sc3nc2c1	–	–	–	–	56[fluorescence artefact?]
CC(CCc1nc2ccccc2s1)(c1ccc(O)cc1)c1ccc(O)cc1	·	·	·	–	·
Cc1ccc(-c2nn(C)c(=O)c3ccccc23)cc1CNC(=O)Cn1nc(-c2ccccc2)c2ccccc2c1=O	–	–	–	–	67.5[fluorescence artefact?]

Screening data: PubChem BioAssay, several laboratories
